PubChem BioAssay AID1851 (National Center for Advancing Translational Sciences (NCATS), 2009)
About 4,000 (25%) of roughly 16,000 compounds were called active. Inconclusive results (about 26%) are left out. Not all results are given here. Unmarked numbers belong to inactive results. Calls follow the shape of the dose curve; as a rule, active = well fitted curve in the direction sought with a large enough effect; inconclusive = small, poorly fitted or top-dose-only effect, or effect the other way; inactive = no such curve, though single readings can be large or run the other way.

target: Cytochrome P450 2C9 (Homo sapiens) (UniProt P11712); assay: Cytochrome panel assay with activity outcomes; details: recombinant CYP, pro-luciferin dealkylation, luminescence, p450-cyp2c9; series mostly up to 57.1 µM; activity, negative = inhibition: at the top concentration
Sequence (P11712 whole entry, looked up): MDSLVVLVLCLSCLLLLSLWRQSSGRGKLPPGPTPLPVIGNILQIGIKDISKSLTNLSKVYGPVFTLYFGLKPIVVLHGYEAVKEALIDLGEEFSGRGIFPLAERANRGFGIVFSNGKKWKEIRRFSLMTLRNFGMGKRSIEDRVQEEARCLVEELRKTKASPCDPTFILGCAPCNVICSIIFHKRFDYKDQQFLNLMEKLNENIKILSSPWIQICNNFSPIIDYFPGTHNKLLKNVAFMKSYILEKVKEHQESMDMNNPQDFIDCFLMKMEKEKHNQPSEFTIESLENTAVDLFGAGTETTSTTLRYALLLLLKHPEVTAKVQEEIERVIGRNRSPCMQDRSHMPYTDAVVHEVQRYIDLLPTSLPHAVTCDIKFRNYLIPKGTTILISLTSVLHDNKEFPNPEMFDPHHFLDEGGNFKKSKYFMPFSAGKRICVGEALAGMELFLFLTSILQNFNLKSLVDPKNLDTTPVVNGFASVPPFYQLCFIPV
% is scaled to controls: 0 for no effect and ±100 for the full control effect.

Row | Compound | AC50 | activity, negative = inhibition
1 | CC(C)Cn1cnc2c(Sc3c([N+](=O)[O-])ncn3C)nc(N)nc21 | – | 29.4% [at 11.4 µM]
2 | COC(=O)c1ccc(Oc2nc(N(C)C)nc(N3CCOCC3)n2)cc1 | – | -44.5%
3 | CC(C)NC[C@@H](O)COc1ccccc1-n1cccc1 | – | 6.41%
4 | C[C@@H](CN1CCC(Cc2ccccc2)CC1)[C@@H](O)c1ccc(O)cc1 | – | -1.94%
5 | COC(=O)c1ccccc1N/C=C1\CCc2c(c(C)nn2-c2ccccn2)C1=O | 14.1 µM (active) | –
6 | CC1CCCCN1c1nc(-c2ccncc2)nc2ccccc12 (centres undefined) | 0.398 µM (active) | –
7 | Cc1ccc(SCCNC(=O)c2ccc(C)c(S(=O)(=O)Nc3ccccc3C)c2)cc1 | 4.47 µM (active) | –
8 | Cc1cc(C)cc(N(C(=O)Cc2cccs2)C(C(=O)NC2CCCCC2)c2ccccn2)c1 (centres undefined) | 17.8 µM (active) | –
9 | NS(=O)(=O)Cc1noc2ccccc12 | – | 8.47%
10 | CC[C@H]1CC[C@H]2[C@@H]3CC=C4C[C@H](OC(C)=O)[C@@H](N)C[C@@]4(C)[C@H]3CC[C@@]12C | – | 13.7% [at 11.4 µM]
11 | N=C(N)SCc1nc(-c2ccc(Cl)cc2)no1 | 3.98 µM (active) | –
12 | COc1ccc(C(=O)NNC(=O)Cc2ccc(-c3ccccc3)cc2)cc1OC | – | -6.38%
13 | OC[C@H](S)CS | – | -14.4% [at 11.4 µM]
14 | COc1ccc(OC)c(CNC(=O)CCNC(=O)Cn2ccc3ccccc3c2=O)c1 | – | -1.88%
15 | CNS(=O)(=O)c1ccccc1C(=N)c1ccccc1 | – | 9.68% [at 11.4 µM]
16 | Nc1cc(=O)[nH]c(N)n1 | – | 16.3%
17 | CS(=O)(=O)c1ccccc1COC(=O)Nc1ccc(Cl)cc1 | – | -21.7%
18 | CCOC(=O)N1CCN(C(=O)c2ccc3c(=O)n(-c4ccc(OC)cc4)c(=S)[nH]c3c2)CC1 | – | -21.8%
19 | O=C(c1coc2ccccc2c1=O)N1CCN(c2cccc(C(F)(F)F)c2)CC1 | 12.6 µM (active) | –
20 | C#CCCCO/N=C1/C[C@@H](O)[C@@H](O)[C@@H]2[C@H]3C(=O)N(c4ccc(F)cc4F)C(=O)[C@@H]3CC[C@@H]12 | – | 7.37% [at 11.4 µM]
21 | COc1cccc(N(C(=O)Cn2nnc(-c3ccc(C)cc3)n2)C(C(=O)NC(C)(C)C)c2c[nH]c3ccccc23)c1 (centres undefined) | 5.01 µM (active) | –
22 | O=C(O)[C@H](CCc1ccccc1)N1C(=O)c2ccccc2C1=O | – | -7.78% [at 11.4 µM]
23 | OC[C@@H]1O[C@@H](n2cnc3c(SCc4ccccc4)ncnc32)[C@@H](O)[C@H]1O | – | 5.12% [at 11.4 µM]
24 | CN(C)c1ccc(-c2cncnc2-n2ccnc2)cc1 | – | 15.2% [at 2.29 µM]

Row | Compound | AC50 | activity, negative = inhibition
25 | O=c1c2ccccc2nc2n1CC/C2=C\c1ccccc1[N+](=O)[O-] | 5.01 µM (active) | –
26 | CC1CC(C)CN(CCCNC(=O)C2CCCN(c3nnc(N4CCCC4=O)s3)C2)C1 (centres undefined) | – | -3.57%
27 | C#CCN1C(C)=C(C(=O)OC)[C@@H](c2cccc([N+](=O)[O-])c2)C(C(=O)OCC)=C1C | 0.316 µM (active) | –
28 | CN(Cc1cccc2ccccc12)Cc1cccc2ccccc12 | – | -23.2% [at 11.4 µM]
29 | Cc1nc(SCC(=O)Nc2c(C)n(C)n(-c3ccccc3)c2=O)nc(C)c1C | – | 31.5%
30 | O=C(c1cc(C(F)(F)F)cc(C(F)(F)F)c1)N1CCC2(CCCN(c3ncccn3)C2)CC1 | – | -8.06%
31 | C=CC1=C(C)C2=Cc3c(C=C)c(C)c4[n]3[Sn+2][n]3c(c(C)c(CCC(=O)O)c3=CC3=NC(=C4)C(C)=C3CCC(=O)O)=CC1=N2 | inactive | –
32 | Cc1ccccc1CNc1ncnc2c1ncn2[C@@H]1O[C@@H](CO)[C@H](O)[C@@H]1O | – | 5.73%
33 | COc1ccccc1C(=O)N/C(=C/c1ccc(Br)cc1)C(=O)NCC(=O)O | 15.8 µM (active) | –
34 | COc1ccccc1-c1nccc(NCc2cnc(C)cn2)n1 | – | 19.3% [at 2.29 µM]
35 | Cc1ccc(-c2ccc(/C=N\NC(=O)c3cc4c(ccc5ccccc54)o3)o2)cc1[N+](=O)[O-] | inactive | –
36 | CCS(=O)(=O)N1CCC(C(=O)NCc2ccc(F)cc2Cl)CC1 | – | 21.2%
37 | CC[N+](CC)(CC)CC | – | -7.63%
38 | CCOC(=O)C1=C(C)NC2(O)c3ccccc3C(=O)C12O (centres undefined) | inactive | –
39 | CC(C)(C)NC(=O)C(c1ccccn1)N(C(=O)C1CSC(=O)C1)c1ccc(F)cc1 (centres undefined) | – | -13.1%
40 | O=C(O)CC[P+](c1ccccc1)(c1ccccc1)c1ccccc1 | – | 8.46% [at 11.4 µM]
41 | CS(=O)(=O)N1CCC2(CCCN(C(c3ccccc3)c3ccccc3)C2)CC1 | 12.6 µM (active) | –
42 | CCC(c1nnnn1CCOC)N1CCN(C(=O)c2ccco2)CC1 (centres undefined) | – | -40.7%
43 | O=C1N=C2SCCN2/C1=C\c1c(Cl)cccc1Cl | 15.8 µM (active) | –
44 | COc1ccc(C(=O)N2CCC3(CCCN(CC(C)C)C3)CC2)cc1 | – | 6.29%
45 | CCC(=O)Nc1ccc(/C(C)=N\NS(=O)(=O)c2ccc(C)cc2)cc1 | 2.24 µM (active) | –
46 | COC(=O)C1CCN(CC(=O)Nc2sc3c(c2C#N)CCC3)CC1 | 5.62 µM (active) | –
47 | O=c1c(-c2cccs2)nc2cnc(Oc3cccc(Cl)c3)nc2n1C[C@H]1CCCO1 | 3.16 µM (active) | –
48 | CC(C)NC(=O)N1CCCC2(CCN(C(=O)c3cccn3C)CC2)C1 | – | -10.5%

Row | Compound | AC50 | activity, negative = inhibition
49 | C/C=C\C[C@@H](C)[C@@H](O)[C@H]1C(=O)N[C@@H](CC)C(=O)N(C)CC(=O)N(C)[C@@H](CC(C)C)C(=O)N[C@@H](C(C)C)C(=O)N(C)[C@@H](CC(C)C)C(=O)N[C@@H](C)C(=O)N[C@H](C)C(=O)N(C)[C@@H](CC(C)C)C(=O)N(C)[C@@H](CC(C)C)C(=O)N(C)[C@@H](C(C)C)C(=O)N1C | – | -1.45%
50 | COc1ccccc1NC(=O)COC(=O)c1ccc(S(=O)(=O)NCc2ccco2)cc1 | 0.398 µM (active) | –
51 | CCOC(=O)C1=C(CSc2nc3ccccc3s2)NC(=O)NC1c1cc(C)ccc1C (centres undefined) | 3.55 µM (active) | –
52 | Cc1cnc(CNc2cc(-c3ccccc3Cl)ncn2)cn1 | – | 8.89% [at 2.29 µM]
53 | Cc1ccc(S(=O)(=O)NNc2ccccc2)cc1 | 8.91 µM (active) | –
54 | Cc1ccc2c(c1)N(CC(=O)NCc1cccs1)C(=O)C(C)O2 (centres undefined) | – | 24.4%
55 | N#Cc1cccc(-c2nc(NCc3cccs3)c3ccccc3n2)c1 | – | -13.5% [at 2.29 µM]
56 | O=C(c1cc(Br)ccc1O)c1cc(Br)ccc1O | 0.1 µM (active) | –
57 | c1ccc(-c2nc(N3CCCCCC3)nc(-n3ccnc3)n2)cc1 | 5.01 µM (active) | –
58 | O=C(O)[C@@H]1[C@@H]2C[C@H]([C@@H](Br)[C@H]2N2C(=O)CCC2=O)[C@@H]1C(=O)O | – | 8.14% [at 11.4 µM]
59 | CCOc1ccc(NC2=NCC(=O)N2Cc2cccs2)cc1 | 17.8 µM (active) | –
60 | COc1ccc(C(=O)NC(=S)NC(C)C)cc1Br | – | -42.8%
61 | C/C=C\C1=C(CO)C(=O)C2O[C@]2(CC=C(C)C)C1=O (some centres undefined) | – | 9.54% [at 11.4 µM]
62 | COc1cccc([C@@H]2Oc3ccc(OC)cc3/C(=N/OC[C@@H](C)[C@H](OCc3ccccc3)C(C)C)[C@@H]2O)c1 | 3.98 µM (active) | –
63 | COc1ccc(-n2c(=O)c(-c3cc(F)cc(F)c3)nc3cncnc32)cc1 | – | 4.19%
64 | CC(C)(C)c1cc(C(=O)O)c(CN2CCCCC2)o1 | – | -7.32%
65 | Cc1ccccc1-c1nccc(NCc2cccnc2)n1 | – | -17.5% [at 2.29 µM]
66 | O=C(Nc1ccc2ccccc2c1)c1onc2c1CCCC2 | – | -24.2%
67 | CC(=O)NCCNc1ncnc2ccc(-c3ccoc3)cc12 | – | 6.33% [at 2.29 µM]
68 | Cn1c(=O)c(-c2cc(F)cc(F)c2)nc2cnc(N3CCOCC3)nc21 | – | 10.6%
69 | CCCCOc1ccc(C(=O)CCN2CCCCC2)cc1 | 2.51 µM (active) | –
70 | c1cncc(-c2nc(N3CCNCC3)c3ccccc3n2)c1 | – | -1.35% [at 2.29 µM]
71 | CCS(=O)(=O)N1CCN(c2c(Cl)cccc2[N+](=O)[O-])CC1 | 11.2 µM (active) | –
72 | CC(C/C=N/NC(=O)COc1cc(Cl)ccc1Cl)c1ccccc1 (centres undefined) | 10 µM (active) | –

Row | Compound | AC50 | activity, negative = inhibition
73 | C=C(C)[C@@H]1CC=C(C(=O)O)CC1 | – | 3.86%
74 | S=C(S)N1CCCC1 | 2 µM (active) | –
75 | CNc1ncnc2ccc(-c3ccccc3OC)cc12 | – | 2.7% [at 2.29 µM]
76 | O=C1c2ccccc2C(=O)N1C[C@]1(C(=O)O)NCCS1(=O)=O | – | -4.49% [at 11.4 µM]
77 | O=C(c1ccc(CN2CCc3ccccc3C2)cc1)N1CCc2ccccc2C1 | – | -19.2%
78 | N[C@@H](CO)C(=O)NNCc1ccc(O)c(O)c1O | – | -9.21%
79 | CCC(=O)O[C@@H]1[C@H](C)O[C@H](O[C@H]2[C@@H](N(C)C)[C@H](O)[C@@H](O[C@@H]3[C@@H](CC=O)C[C@@H](C)[C@@H](O)/C=C\C=C/C[C@@H](C)OC(=O)C[C@@H](OC(=O)CC)[C@H]3OC)O[C@H]2C)C[C@]1(C)O | – | 4.08% [at 25.6 µM]
80 | Cc1cccc(C)c1NC(=O)N1CCC(N2CCCCC2)CC1 | – | 18.1%
81 | CCCCCCCC/C=C\CCCCCCCC(=O)NCCc1ccc(O)c(O)c1 | 1.58 µM (active) | –
82 | O=C(O)[C@@H]1[C@@H]2C[C@@H]3[C@@H](OC(=O)[C@@H]31)[C@H]2Br | – | -8.47% [at 11.4 µM]
83 | COc1ccc(-n2c(=O)c(C)nc3cnc(Oc4ccccc4)nc32)cc1 | – | -4%
84 | Cc1cc(C)c(S(=O)(=O)Nc2cccc(C(F)(F)F)c2)c(C)c1 | inactive | –
85 | CCOc1cc2[nH]c(=O)n(CCCC(=O)NCc3ccc(OC)cc3)c(=O)c2cc1OCC | 4.47 µM (active) | –
86 | O=c1[nH]c(SCc2ccccc2[N+](=O)[O-])nc2nc[nH]c12 | – | 11.4% [at 11.4 µM]
87 | CCOC(=O)c1c(C)c(C)n2c1NC(=O)C2 | – | -2.03% [at 11.4 µM]
88 | CN(C)CCN1C(=O)C(O)=C(C(=O)c2cc3ccccc3o2)C1c1ccccn1 (centres undefined) | – | -12.8%
89 | COc1cccc(/C=N/NC(=O)c2nc(-c3ccccc3)cc(-c3ccccc3)n2)c1 | – | 11.1%
90 | O=c1c(-c2cc(F)cc(F)c2)nc2cnc(N3CCNCC3)nc2n1Cc1cccs1 | 3.98 µM (active) | –
91 | COc1cc(NC(=O)c2cc3nc(-c4ccccc4)cc(-c4ccccc4)n3n2)cc(OC)c1OC | 2.24 µM (active) | –
92 | Cn1c(CNS(=O)(=O)c2ccc(F)cc2)n[nH]c1=S | – | -10.4%
93 | CCOC(=O)NCN1C(=O)C2C3C=CC(C3)C2C1=O (centres undefined) | – | -3.37%
94 | COc1ccc(C2/C(=C(/O)c3ccc4c(c3)CC(C)O4)C(=O)C(=O)N2CCN2CCOCC2)cc1 (centres undefined) | – | -36.8%
